Screening results (PubChem BioAssay)
TIM10 inh = inhibits growth of TIM10 yeast strain | inhibition, % at 10 µM | S. cerevisiae TIM10 strain growth, BacTiter-Glo luminescence, 24 h | 1.4% of 330,000 active;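 active = inhibition of 40% or more at the single tested concentration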;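 note: wild-type TIM10 isogenic control strain grown at permissive 25 °C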
SKKanGAS inh = blocks kanamycin growth of S. pyogenes SKKanGAS strain; 1.3% of 300,000 active; inhibition, % at 7.5 µM; AID 1662; BacTiter-Glo, 6 h;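 active = mean replicate score, as percent of positive control median, at least 50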;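 note: strain carries kanamycin resistance gene driven by streptokinase promoter and grows in 40 µg/ml kanamycin; loss of luminescence reflects streptokinase promoter inhibition or plain growth inhibition; 0% = median of DMSO wells and 100% = positive control at its reference dose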
tim23-1 inh = inhibits growth of tim23-1 mutant yeast. S. cerevisiae tim23-1 growth, BacTiter-Glo luminescence, 24 h. inhibition, % at 20 µM. 1.3% of 330,000 active;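 active = growth inhibition of the mutant yeast at or above 50%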;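 note: temperature-sensitive mutant grown at 25 °C; plate controls were DMSO-treated mutant yeast for no effect and medium wells lacking yeast for full effect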
PfHsp90 set2 = inhibits growth of yeast expressing Plasmodium falciparum Hsp90; S. cerevisiae expressing PfHsp90, BacTiter-Glo ATP, 48 h; yeast lacking PDR1 and PDR3 efflux regulators; inhibition, % at 9.4 µM; AID 504621; 0.32% of 310,000 active;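 active = every replicate shows inhibition above about 80%, whatever the replicate mean, limit read from the data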;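 note: 0% = DMSO neutral controls and 100% = 20 µM radicicol positive controls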
tim10-1 inh = growth inhibitors of tim10-1 mutant yeast | 2.2% of 330,000 active | inhibition, % at 20 µM | S. cerevisiae tim10-1 ts strain growth, BacTiter-Glo, 24 h;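 active = inhibition of at least 40%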;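 note: mutant grown at 25 °C; 0% = DMSO wells with yeast and 100% = wells holding no yeast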
ATG4B inh = blocks human ATG4B protease cleavage of LC3 substrate | ATG4B cleavage of LC3-PLA2, NBD-HPC fluorescence, 1 h | 0.51% of 340,000 active | inhibition, % at 8.33 µM | Q9Y4P1 | AID 504462; in the data active = inhibition above about 40%
Target sequence (Q9Y4P1 whole entry, looked up): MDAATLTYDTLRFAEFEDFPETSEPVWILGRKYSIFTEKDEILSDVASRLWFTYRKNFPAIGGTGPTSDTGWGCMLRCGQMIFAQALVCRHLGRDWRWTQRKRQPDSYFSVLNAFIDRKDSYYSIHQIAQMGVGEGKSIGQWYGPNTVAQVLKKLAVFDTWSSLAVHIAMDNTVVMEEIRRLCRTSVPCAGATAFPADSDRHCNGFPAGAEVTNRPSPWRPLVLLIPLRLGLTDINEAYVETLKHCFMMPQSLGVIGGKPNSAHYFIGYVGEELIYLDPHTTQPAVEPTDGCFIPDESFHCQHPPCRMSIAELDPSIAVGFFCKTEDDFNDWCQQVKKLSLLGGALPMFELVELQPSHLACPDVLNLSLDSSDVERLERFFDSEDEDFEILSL
Starred values were filed as active, the others as inactive; i = inactive; nt = no result given. Hits are enriched below; roughly 4.7% of the tested compounds scored in any of these assays.

SMILES	TIM10 inh	SKKanGAS inh	tim23-1 inh	PfHsp90 set2	tim10-1 inh	ATG4B inh
Cc1nc(N)sc1-c1csc(Nc2cccc(O)c2)n1	-1	26	7	-6	-1	-11
CCOC(=O)c1cc(-c2ccc(OC(F)F)cc2)nc2nc(SC)[nH]c(=O)c12	-5	3	27	13	20	-5
O=C(NC1CCCCC1)C1CCN(c2cnccn2)CC1	6	3	4	nt	-4	1
CN(CCO)c1c2c(nc3cc(-c4cccc(F)c4)nn13)CCCC2	26	-3	41	15	27	-15
CCNc1nc(Oc2c(Cl)cccc2Cl)cc(C(F)(F)F)n1	-5	53*	-12	-156	5	1
COc1ccc(-c2nnc(NC(=O)C3CCCN3S(=O)(=O)c3cccs3)o2)cc1 (stereo not given)	-13	56*	-6	nt	-3	-8
Cc1ccc(C)c(NC(=O)CSc2nc(N)c(NC(=O)c3cccs3)c(=O)[nH]2)c1	nt	nt	nt	19	nt	-1
Cc1ccc(-c2cc(C(F)F)nc(N3CCC(C)CC3)n2)cc1	-34	63*	-15	nt	6	-1
CCN1CCCC1CN(Cc1cc2ccc(C)cc2[nH]c1=O)C(=S)Nc1ccc(F)cc1 (stereo not given)	11	-11	42	94*	16	-2
O=C(NC(=S)NC1CCS(=O)(=O)C1)c1ccccc1 (stereo not given)	0	12	-11	-1	-3	11
COc1ccc(NC(=O)C(c2ccc(OC)cc2)N(C)C(=O)CNC(C)=O)cc1 (stereo not given)	1	2	9	-11	2	1
Cc1c(C(=O)n2cnc3ccccc32)cccc1[N+](=O)[O-]	7	-2	22	4	28	2
CC(C)(C)N/N=C1\CC(c2ccccc2)Oc2ccccc21 (stereo not given)	8	73*	7	8	9	4
CCc1ccc(CNc2ccc3c(c2)ncn3C(C)(C)C)cc1	14	57*	22	-1	7	-8
O=C(/C=C/c1ccccc1)c1cc(Br)ccc(=O)c1O	-8	98*	0	82*	-1	14
c1ccc(-c2nc(N3CCN(c4ccccc4)CC3)nc(-n3ccnc3)n2)cc1	18	60*	-4	nt	16	-5
COc1cc(O)c(CC=C(C)C)c(O)c1C(=O)CCc1ccc(O)cc1	26	98*	35	68	38	16
Cc1ccc(NC(=O)CN(C)C(=O)COc2cccc3ccc(C)nc23)cc1	3	nt	-4	38	5	-11
CCCCc1ccc(-c2csc(/C(C#N)=C\c3ccc(C)o3)n2)cc1	-1	-6	14	-23	5	8
CCCC(=O)NC(c1ccc(OC)c(OC)c1)c1cc(Cl)c2cccnc2c1O (stereo not given)	-7	23	8	100*	26	4
CC(=O)Nc1nc2c(C)c(Cl)ccc2s1	-8	-2	3	-10	-5	-10
COc1cc(N2N=C(c3ccccc3)CC2c2ccccc2)c(C=O)cc1C=O (stereo not given)	3	55*	10	11	15	0
COCCn1c(-c2ccc(C)cc2)nc2oc3cc(OC)ccc3c(=O)c2c1=O	-3	1	6	31	-7	-14
COc1ccc(C(NC(C)=O)c2cc(Cl)c3cccnc3c2O)cc1 (stereo not given)	-5	53*	46	-103	36	2
Cc1cc(/C(N)=N/OC(=O)c2ccc(Cl)cc2)no1	-8	4	1	2	-9	-7
SMILES	TIM10 inh	SKKanGAS inh	tim23-1 inh	PfHsp90 set2	tim10-1 inh	ATG4B inh
CCOC(=O)c1cnc(-n2nc(C)cc2C)nc1NNc1cc(-c2ccccc2)nc(C)n1	2	103*	-14	nt	-6	nt
COc1cc(C)c(C(=O)CC(=O)c2c(C)cc(OC)cc2C)c(C)c1	25	96*	7	nt	32	4
Cc1ccc(CSc2ncnc3c2cnn3Cc2ccccc2)cc1	0	65*	-6	6	3	-1
O=C1c2ccccc2C(=O)N1CCSc1n[nH]c(=S)s1	2	2	2	nt	21	-5
N#C/C(=C\c1ccc(O)c(O)c1)C(=O)N1CCc2ccccc21	7	nt	26	5	16	6
O=[N+]([O-])c1cc(Cl)c(O)c2ncccc12	-7	51*	-13	98*	-16	-3
CCO[C@H]1c2c(ccc3ccc(=O)oc23)OC(C)(C)[C@H]1O	-1	nt	16	7	10	-8
O=C(Nc1nc(-c2ccccn2)cs1)c1cc(Cl)ccc1[N+](=O)[O-]	-9	95*	4	nt	38	-5
CN(C)CCN(C(=O)c1ccc(S(=O)(=O)N2CCCC2)cc1)c1nc2ccc(Br)cc2s1	15	5	16	-28	16	-14
O=C(NCc1ccc(F)cc1)C(c1ccccc1)N(C(=O)c1csnn1)C1CCCC1 (stereo not given)	17	1	13	2	10	2
Cc1ccc(-c2csc(N)n2)cc1	nt	nt	nt	-15	nt	1
CCOc1ccccc1NC(=O)C(NCCN(C)C)c1ccccc1 (stereo not given)	-2	1	-4	10	8	15
Cc1nc(NS(=O)(=O)c2ccc(Cl)s2)c2c3c(sc2n1)CCCC3	-2	63*	31	-82	16	22
Cc1ccc(C)n1/N=C1/NC(=O)CS1	-2	6	13	8	13	41*
O=C(NC(=S)NNC(=O)c1cccs1)c1ccccc1	9	86*	-16	30	5	-5
O=C(Nc1ccc(F)cc1)c1ccc2c(=O)n3c(nc2c1)CCCCC3	11	-2	14	28	-9	-4
CNC(=O)/C(C#N)=C\c1cc(C)n(-c2ccc(N3CCOCC3)cc2)c1C	-7	62*	-14	27	-6	6
O=c1c(/C=N/O)coc2ccc3ccccc3c12	18	2	31	-2	24	-6
c1coc(CNc2c3c(nc4ncnn24)CCCC3)c1	3	1	10	-13	17	1
O=C(COC(=O)Cc1c(Cl)cccc1Cl)NCc1ccco1	2	nt	-3	-6	-9	0
COc1ccccc1NC(=S)NC(=O)/C=C/c1cccs1	32	-3	29	nt	27	3
O=C1CC(SC(=Nc2ccccc2)Nc2ccccc2)C(=O)N1c1ccc(Cl)c(Cl)c1 (stereo not given)	11	72*	1	-3	21	-12
CNC(=O)C12CCC(C)(c3nc4cc(C)c(C)cc4nc31)C2(C)C (stereo not given)	14	-1	31	-18	27	0
